Several values for one entry are separate records, joined by “and”; a condition that tells them apart may be missing. Identical values can stand only once. The whole screen tested about 5,500 compounds, of which about 2,000 (36%) were called active. About 18% were inconclusive and are not listed. Cut-off read from the data, not from the text of the source: active = normalized growth mostly below about 0.91 (no sharp cut-off); inconclusive = no clear call, values can overlap the other calls; inactive = mostly above about 0.92. The list shows a part of the results.
Assay: chemical genetic growth profiling, strain panel (AID 1159580);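 note: tested at 20 µM; growth read once vehicle control cultures reached saturation at 30 °C; 1 = growth at the plate median or of vehicle wells; lower values mean less growth of the strain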
Conditions: growth OD
[1] = S. cerevisiae deletion strains, locus YAL013W, strain DEP1, stronger effect = lower value
[2] = S. cerevisiae deletion strains, locus YGR078C, strain PAC10, stronger effect = lower value
[3] = S. cerevisiae deletion strains, locus YGR229C, strain SMI1, stronger effect = lower value
[4] = S. cerevisiae deletion strains, locus YJR075W, strain HOC1, stronger effect = lower value
[5] = S. cerevisiae deletion strains, locus YMR307W, strain GAS1, stronger effect = lower value
[6] = S. cerevisiae deletion strains, locus YNL153C, strain GIM3, stronger effect = lower value
[7] = S. cerevisiae deletion strains, locus YPL055C, strain LGE1, stronger effect = lower value
[8] = S. cerevisiae deletion strains, locus YPL241C, strain CIN2, stronger effect = lower value
[9] = S. cerevisiae deletion strains, locus YBR229C, strain ROT2, stronger effect = lower value
[10] = S. cerevisiae deletion strains, locus YDL101C, strain DUN1, stronger effect = lower value
[11] = S. cerevisiae deletion strains, locus YDR150W, strain NUM1, stronger effect = lower value
[12] = S. cerevisiae deletion strains, locus YEL061C, strain CIN8, stronger effect = lower value
[13] = S. cerevisiae deletion strains, locus YHR030C, strain SLT2, stronger effect = lower value
[14] = S. cerevisiae deletion strains, locus YJR043C, strain POL32, stronger effect = lower value
[15] = S. cerevisiae deletion strains, locus YKL190W, strain CNB1, stronger effect = lower value
[16] = S. cerevisiae deletion strains, locus YLR039C, strain RIC1, stronger effect = lower value
[17] = S. cerevisiae deletion strains, locus YLR262C, strain YPT6, stronger effect = lower value
[18] = S. cerevisiae deletion strains, locus YMR263W, strain SAP30, stronger effect = lower value
[19] = S. cerevisiae deletion strains, locus YNL322C, strain KRE1, stronger effect = lower value
[20] = S. cerevisiae deletion strains, locus YOL006C, strain TOP1, stronger effect = lower value

Measured: normalized growth

N[C@@H](Cc1ccc(O)c(I)c1)C(=O)O
inactive: [1] 0.997 | S. cerevisiae deletion strains, locus YAL040C, strain CLN3, stronger effect = lower value 0.991 | S. cerevisiae deletion strains, locus YCL061C, strain MRC1 (second series), stronger effect = lower value 1 | S. cerevisiae deletion strains, locus YDR363W, strain ESC2, stronger effect = lower value 1.01 | S. cerevisiae deletion strains, locus YER002W, strain NOP16, stronger effect = lower value 1.02 | [2] 1.01 | [3] 1.01 | [4] 0.991 | [5] 0.992 | [6] 1 | S. cerevisiae deletion strains, locus YNL175C, strain NOP13, stronger effect = lower value 1 | S. cerevisiae deletion strains, locus YNL197C, strain WHI3, stronger effect = lower value 0.997 | S. cerevisiae deletion strains, locus YNL224C, strain SQS1, stronger effect = lower value 1.01 | S. cerevisiae deletion strains, locus YOR083W, strain WHI5 (second series), stronger effect = lower value 1.02 | [7] 0.979 | [8] 0.993

O=C(O)Cc1ccccc1I
inactive: [1] 1 | [9] 0.996 | [10] 0.99 | [11] 0.988 | [12] 1.02 | [2] 0.989 | [13] 1.06 | S. cerevisiae deletion strains, locus YHR087W, strain rtc3, stronger effect = lower value 0.994 | S. cerevisiae deletion strains, locus YJL187C, strain SWE1, stronger effect = lower value 0.952 | [14] 1 | [4] 0.985 | [15] 1.02 | [16] 1.03 | S. cerevisiae deletion strains, locus YLR058C, strain SHM2 (second series), stronger effect = lower value 1 | S. cerevisiae deletion strains, locus YLR085C, strain ARP6, stronger effect = lower value 1.05 | [17] 1.05 | S. cerevisiae deletion strains, locus YML094W, strain GIM5, stronger effect = lower value 1.01 | S. cerevisiae deletion strains, locus YMR219W, strain ESC1, stronger effect = lower value 1.01 | [18] 1.01 | [6] 0.975 | S. cerevisiae deletion strains, locus YNL298W, strain CLA4 (second series), stronger effect = lower value 1.07 | [19] 1 | S. cerevisiae deletion strains, locus YNR030W, strain Alg12, stronger effect = lower value 1.03 | [20] 1.11 | [7] 0.978 | [8] 1.02 | S. cerevisiae deletion strains, locus YPR135W, strain CTF4, stronger effect = lower value 1.05

O=C(O)Cc1cc(I)c(Oc2cc(I)c(O)c(I)c2)c(I)c1
inactive: [1] 0.948 | S. cerevisiae deletion strains, locus YBR021W, strain FUR4, stronger effect = lower value 1.03 | [9] 0.936 | S. cerevisiae deletion strains, locus YCL029C, strain bik1, stronger effect = lower value 0.96 | S. cerevisiae deletion strains, locus YDL035C, strain GPR1, stronger effect = lower value 0.982 | S. cerevisiae deletion strains, locus YDL074C, strain BRE1, stronger effect = lower value 0.942 | [10] 0.955 | S. cerevisiae deletion strains, locus YDL134C, strain PPH21, stronger effect = lower value 0.968 | S. cerevisiae deletion strains, locus YDL185W, strain tfp1, stronger effect = lower value 0.931 | S. cerevisiae deletion strains, locus YDL192W, strain arf1, stronger effect = lower value 0.957 | S. cerevisiae deletion strains, locus YDR101C, strain arx1, stronger effect = lower value 0.979 | [11] 0.943 | S. cerevisiae deletion strains, locus YDR162C, strain NBP2, stronger effect = lower value 0.847 | S. cerevisiae deletion strains, locus YDR318W, strain mcm21, stronger effect = lower value 0.98 | S. cerevisiae deletion strains, locus YDR388W, stronger effect = lower value 0.955 | S. cerevisiae deletion strains, locus YDR502C, strain sam2, stronger effect = lower value 0.957 | [12] 0.964 | S. cerevisiae deletion strains, locus YER110C, stronger effect = lower value 0.973 | S. cerevisiae deletion strains, locus YER155C, strain BEM2, stronger effect = lower value 0.97 | S. cerevisiae deletion strains, locus YER167W, strain BCK2, stronger effect = lower value 0.97 | S. cerevisiae deletion strains, locus YGL078C, strain dbp3, stronger effect = lower value 0.94 | S. cerevisiae deletion strains, locus YGL086W, strain mad1, stronger effect = lower value 0.982 | S. cerevisiae deletion strains, locus YGL248W, strain PDE1, stronger effect = lower value 0.965 | [2] 0.958 | S. cerevisiae deletion strains, locus YGR135W, strain pre9, stronger effect = lower value 0.942 | [3] 0.973 | S. cerevisiae deletion strains, locus YGR252W, strain gcn5, stronger effect = lower value 1.06 | S. cerevisiae deletion strains, locus YHR079C, strain IRE1 (second series), stronger effect = lower value 0.973 | S. cerevisiae deletion strains, locus YHR094C, strain hxt1, stronger effect = lower value 0.956 | S. cerevisiae deletion strains, locus YHR129C, strain ARP1, stronger effect = lower value 0.976 | S. cerevisiae deletion strains, locus YHR200W, strain rpn10, stronger effect = lower value 0.959 | S. cerevisiae deletion strains, locus YIL066C, strain RNR3, stronger effect = lower value 0.97 | S. cerevisiae deletion strains, locus YIL073C, strain SPO22, stronger effect = lower value 1.02 | S. cerevisiae deletion strains, locus YIL125W, strain kgd1, stronger effect = lower value 0.944 | S. cerevisiae deletion strains, locus YIR030C, strain dcg1, stronger effect = lower value 0.939 | S. cerevisiae deletion strains, locus YJL095W, strain BCK1, stronger effect = lower value 0.924 and 0.892 | S. cerevisiae deletion strains, locus YJL134W, strain LCB3, stronger effect = lower value 0.954 | S. cerevisiae deletion strains, locus YJL168C, strain set2, stronger effect = lower value 0.942 | S. cerevisiae deletion strains, locus YJL187C, strain SWE1 (second series), stronger effect = lower value 0.949 | [14] 1.06 | S. cerevisiae deletion strains, locus YJR066W, strain TOR1, stronger effect = lower value 0.864 | [4] 1 | S. cerevisiae deletion strains, locus YKL009W, strain mrt4, stronger effect = lower value 0.945 | [15] 0.946 | S. cerevisiae deletion strains, locus YKR001C, strain vps1, stronger effect = lower value 0.931 | [16] 0.817 | S. cerevisiae deletion strains, locus YLR058C, strain SHM2, stronger effect = lower value 0.959 | S. cerevisiae deletion strains, locus YLR102C, strain apc9, stronger effect = lower value 0.935 | [17] 0.749 | S. cerevisiae deletion strains, locus YLR268W, strain sec22, stronger effect = lower value 0.963 | S. cerevisiae deletion strains, locus YLR330W, strain CHS5, stronger effect = lower value 0.967 | S. cerevisiae deletion strains, locus YLR342W, strain FKS1 (second series), stronger effect = lower value 1.02 | S. cerevisiae deletion strains, locus YLR371W, strain rom2, stronger effect = lower value 0.987 | S. cerevisiae deletion strains, locus YLR418C, strain cdc73, stronger effect = lower value 0.911 | S. cerevisiae deletion strains, locus YML016C, strain PPZ1, stronger effect = lower value 0.95 | S. cerevisiae deletion strains, locus YML032C, strain rad52, stronger effect = lower value 0.983 | S. cerevisiae deletion strains, locus YML124C, strain tub3, stronger effect = lower value 0.951 | S. cerevisiae deletion strains, locus YMR078C, strain ctf18, stronger effect = lower value 0.96 | S. cerevisiae deletion strains, locus YMR223W, strain ubp8, stronger effect = lower value 1.01 | [18] 0.944 | [5] 1.07 | S. cerevisiae deletion strains, locus YNL067W, strain RPL9B, stronger effect = lower value 0.969 | S. cerevisiae deletion strains, locus YNL128W, strain TEP1, stronger effect = lower value 0.952 | [6] 0.951 | S. cerevisiae deletion strains, locus YNL183C, strain NPR1, stronger effect = lower value 0.829 | S. cerevisiae deletion strains, locus YNL233W, strain BNI4, stronger effect = lower value 0.968 | S. cerevisiae deletion strains, locus YNL250W, strain rad50, stronger effect = lower value 0.923 | S. cerevisiae deletion strains, locus YNL271C, strain bni1, stronger effect = lower value 0.942 | S. cerevisiae deletion strains, locus YNL298W, strain CLA4, stronger effect = lower value 0.952 | S. cerevisiae deletion strains, locus YNL307C, strain MCK1, stronger effect = lower value 0.982 | [19] 0.962 | S. cerevisiae deletion strains, locus YNR052C, strain pop2, stronger effect = lower value 0.973 | [20] 0.862 | S. cerevisiae deletion strains, locus YOL012C, strain htz1 0.639 | S. cerevisiae deletion strains, locus YOL147C, strain pex11, stronger effect = lower value 0.965 | S. cerevisiae deletion strains, locus YOR061W, strain CKA2, stronger effect = lower value 0.929 | S. cerevisiae deletion strains, locus YOR069W, strain VPS5, stronger effect = lower value 0.962 | S. cerevisiae deletion strains, locus YOR136W, strain idh2, stronger effect = lower value 0.997 | S. cerevisiae deletion strains, locus YOR144C, strain elg1, stronger effect = lower value 0.947 | S. cerevisiae deletion strains, locus YOR184W, strain ser1, stronger effect = lower value 1.03 | S. cerevisiae deletion strains, locus YOR316C, strain cot1, stronger effect = lower value 0.941 | [7] 0.922 | [8] 0.953 | S. cerevisiae deletion strains, locus YPR119W, strain clb2, stronger effect = lower value 0.95 | S. cerevisiae deletion strains, locus YPR141C, strain kar3, stronger effect = lower value 0.924 | S. cerevisiae deletion strains, locus YPR167C, strain met16, stronger effect = lower value 0.98 | S. cerevisiae deletion strains, strain wtn01, stronger effect = lower value 0.95 | S. cerevisiae strains, strain wild type, stronger effect = lower value 0.96
0.989 (inactive) and 0.84 (active): [13]
active: S. cerevisiae deletion strains, locus YHR079C, strain IRE1, stronger effect = lower value 0.762 | S. cerevisiae deletion strains, locus YKL068W, stronger effect = lower value 0.917 | S. cerevisiae deletion strains, locus YKL085W, strain MDH1 (second series), stronger effect = lower value 0.924 | S. cerevisiae deletion strains, locus YKL085W, strain MDH1, stronger effect = lower value 0.924 | S. cerevisiae deletion strains, locus YLR113W, strain HOG1, stronger effect = lower value 0.418 | S. cerevisiae deletion strains, locus YOR231W, strain MKK1, stronger effect = lower value 0.67 | S. cerevisiae deletion strains, locus YPL256C, strain CLN2, stronger effect = lower value 0.679 | S. cerevisiae deletion strains, locus YPR163C, strain tif3, stronger effect = lower value 0.719
